PubChem BioAssay (NCI)
Values joined by “and” are separate entries in the source; they are usually repeats but may differ in a detail not shown here. Identical values can stand only once. The panel holds about 79,000 compounds, 15% with a hit somewhere; the sample as a whole holds those more often. Active and inactive are the calls of the source. Cut-off read from the data, not from the text of the source: active = growth inhibition above about 70%; inactive = the rest.

Key:
[1] = NCI Yeast Anticancer Drug Screen. Data for the rad50 strain (AID 155);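 note: 0% = growth of vehicle-only cultures of the same strain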; details: S. cerevisiae rad50 strain growth inhibition, active compounds read high; at 50.0 µM unless noted
Method in brief: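 Growth of the mutant yeast was measured after compound exposure and referenced to vehicle-treated cultures.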

[2] = NCI Yeast Anticancer Drug Screen. Data for the mec2-1 strain (AID 157); details: S. cerevisiae mec2-1 strain, active compounds read high; at 50.0 µM unless noted
Method in brief: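 Growth inhibition is read against vehicle-treated controls after compound exposure of the mec2-1 yeast strain, which is defective in DNA damage repair or cell cycle control.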

[3] = NCI Yeast Anticancer Drug Screen. Data for the cln2 rad14 strain (AID 165);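 note: 0% = growth equal to vehicle treated cultures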; details: S. cerevisiae cln2 rad14 strain, active compounds read high; at 50.0 µM unless noted
Method in brief: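 Growth inhibition, relative to vehicle-treated controls, is the read-out. The test organism is a yeast strain with defined genetic alterations, cln2 rad14.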

[4] = NCI Yeast Anticancer Drug Screen. Data for the bub3 strain (AID 167); details: S. cerevisiae bub3 mutant strain, active compounds read high; at 50.0 µM unless noted
Method in brief: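 Whole-cell yeast assay. The mutant strain was incubated with compounds, and growth inhibition was determined by comparison with vehicle-treated cells.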

[5] = NCI Yeast Anticancer Drug Screen. Data for the mlh1 rad18 strain (AID 175); details: S. cerevisiae mlh1 rad18 strain growth inhibition, active compounds read high; at 50.0 µM unless noted
Method in brief: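 Cells of a genetically altered yeast strain, deficient in DNA damage repair, were treated with compound. Their growth was then compared with that of vehicle-treated cultures to give inhibition.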

[6] = NCI Yeast Anticancer Drug Screen. Data for the sgs1 mgt1 strain (AID 161);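 note: 0% = growth of cultures given vehicle only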; details: S. cerevisiae sgs1 mgt1 strain, active compounds read high; at 50.0 µM unless noted
Method in brief: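 Growth of a repair-deficient yeast mutant was monitored after compound treatment and expressed as inhibition relative to vehicle-treated cultures.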

Measured: growth inhibition

CC(=O)Nc1snc(C)c1[N+](=O)[O-]
inactive: [1] -4.55% | [2] -0.1% | [3] -8.2% | [4] -2.9% | [5] 0.55%

CCCCCCCCCCCCC(=O)N1CCOCC1
active: [1] 99.5% | [2] 99.7% | [3] 99.5% | [4] 99.6% | [5] 99.5%

COc1ccc(OC)c(NC(=O)CCCC(=O)C(C#N)c2ccc(CC#N)cc2)c1 (stereo unspecified)
inactive: [1] -15.8% | [2] -17.6% | [3] -40.8% | [4] 3.1% | [5] -25.6%

Nn1c(-c2ccccc2)nc2ccc(Br)cc2c1=O
inactive: [1] 0.95% | [2] 7.55% | [3] 24.8% | [4] 7.95% | [5] 43.5%

O=C(O)CC1NC(/C(=C/c2ccccc2O)NC(=O)c2ccccc2)OC1=O (stereo unspecified)
inactive: [1] -1.5% | [2] -5.85% | [3] -5.95% | [4] 15.2% | [5] -28.7%

CC(C)CCC(C)C1CCC2C3CCC4CC(=O)CC4(C)C3CCC12C (stereo unspecified)
inactive: [1] -13.5% | [2] 7.2% | [3] -10.4% | [4] -11.6% | [5] 2.85%

CCOC(=O)C12CCCC1(O)N(NC(N)=O)C(C)=C2C(=O)OC (stereo unspecified)
inactive: [1] 10.2% | [2] -5.1% | [3] -69.1% | [4] -11.9% | [5] 6.2%

COc1cc2c(c(OC)c1OC)-c1ccc(OC)c(=O)cc1[C@@H](NC=O)CC2
inactive: [1] -11% | [2] -14.5% | [3] 4.15% | [4] -8.05% | [5] -29.8%

C=C1CC(C2OCOC3COCOC32)OC1=O (stereo unspecified)
inactive: [1] -44.1% | [2] -12.9% | [3] -22.6% | [4] 17.2% | [5] -2.1%

CC(=O)NC(CCC(C)C)C(=O)O (stereo unspecified)
inactive: [1] -0.05% | [2] 25.2% | [3] -13.6% | [4] 15.6% | [5] -7.35%

CS(=O)(=O)OCC(Br)C(Br)COS(C)(=O)=O (stereo unspecified)
inactive: [1] 2.8% | [2] 5.2% | [3] 26.4% | [4] -5.3% | [5] 10.2%

CNC(=O)N(C)Cc1ccccc1
inactive: [1] 12.7% | [2] -12.8% | [3] -98.7% | [4] -13.6% | [5] -11.2%

Cc1ccccc1C(=O)C[n+]1ccccc1C
inactive: [1] -11.8% | [2] 15.5% | [3] -21.6% | [4] 4.1% | [5] 8.3%

CCOC(Nc1cc(Cl)cc(Cl)c1)C(=O)c1ccccc1 (stereo unspecified)
inactive: [1] -1.9% | [2] -0.7% | [3] -3.05% | [4] 4.05% | [5] -5.65%

COCNC(=S)c1ccc(C(N)=O)nc1C(=O)NC(C)(C)C
inactive: [1] 15.8% | [2] 0.4% | [3] -3.3% | [4] -5.8% | [5] 30.6%

COC1CCC(=O)N1CN(C(C)=O)c1ccc(C)cc1 (stereo unspecified)
inactive: [1] 10.4% | [2] 9.1% | [3] 28.4% | [4] 3.75% | [5] -28.1%

O=C(NC1CCCCC1)/C(=C\c1ccccc1)NC(=O)c1ccccc1
inactive: [1] -26.8% | [2] -48.4% | [3] 0.05% | [4] -6.8% | [5] -27.4%

COc1ccc(/C(=N\NC(=S)NN)C(c2ccc(OC)cc2)C2C(=O)Oc3ccccc32)cc1 (stereo unspecified)
inactive: [1] 13.4% | [2] 5.85% | [3] -9.3% | [4] 12.7% | [5] 2.85%

CC(C)CCN
inactive: [1] 2.75% | [2] 8.9% | [3] 19.1% | [4] 3.3% | [5] 30.2%

COc1c(OC2OC(CO)C(O)C(O)C2O)cc2c(c1OC)-c1ccc(OC)c(=O)cc1[C@@H](NC(C)=O)CC2 (stereo partly specified)
inactive: [1] -4.2% | [2] 9.6% | [6] 3.8% | [4] -0.1% | [5] 8.05%

CC1CCC(c2cc(-c3ccccc3)n(-c3ccccc3)n2)CC1 (stereo unspecified)
inactive: [1] -6.25% | [2] 6.05% | [3] -26.4% | [4] -17.4% | [5] -6.15%

CCOC(=O)C12CCCC1(O)N(NC(=O)OC)C(C)=C2C(=O)OC (stereo unspecified)
inactive: [1] -6.6% | [2] -7.65% | [3] -63.4% | [4] -5.6% | [5] -6.5%

O=c1c2ccccc2c(=O)c2c1c1c(=O)c3ccccc3c(=O)c1c1c(=O)c3ccccc3c(=O)c21
inactive: [1] 22.2% | [2] 9.65% | [3] 29.6% | [4] 0.5% | [5] 22.4%

CCc1ccc(-c2cc(-c3ccc(CC)cc3)cc(-c3ccc(CC)cc3)c2)cc1
inactive: [1] 20.1% | [2] -10.1% | [3] 0.3% | [4] -4.7% | [5] 7.95%

S=C(S)Nc1cccc2ccccc12
inactive: [2] -13.9% and -10.2%

COC(=O)N/N=C(/CCC(=O)Nc1ccc(C)c(C)c1)CC(=O)C(C)(C)C
inactive: [2] -12.1% | [6] 8.45% | [3] 2% | [4] 19.1% | [5] -1.9%

CCCCNC(=O)/C=C/C(=O)NCCCC
inactive: [2] 1.95% | [6] -0.9% | [3] -36.4% | [4] -7.35% | [5] -1.5%

CNC(=O)NC(c1ccc(F)cc1)c1cc2c(cc1O)OCO2 (stereo unspecified)
inactive: [2] -16.4% | [6] -2.4% | [3] 12.6% | [4] -1.8% | [5] 12.4%

CC(CC(=O)O)(CC(=O)O)C(=O)O
inactive: [2] -17.9% | [6] -28.9% | [3] 12.6% | [4] -29.4% | [5] -22.9%

COC1CN(C(C)(C)C)C1
inactive: [2] 6.15% | [6] -1.2% | [3] 2.65% | [4] 6.6% | [5] 0.95%

c1ccc(C(=NN=C(c2ccccc2)c2ccccc2)c2ccccc2)cc1
inactive: [2] 23.9% | [6] 8.4% | [3] 30.5% | [4] 1.25% | [5] 6.25%

Cc1cc(N(CCC#N)CCC#N)ccc1N=Nc1ccc(S(N)(=O)=O)cc1
inactive: [2] -9.45% | [6] -12.4% | [3] 3.65% | [4] 0.55% | [5] 0.8%

COc1ccc2c(O)c(Oc3ccccc3)c(=O)oc2c1
inactive: [2] 5% | [6] 4.25% | [3] 30.9% | [4] 15.3% | [5] 13.1%

CN=c1ss/c(=N\C(=S)N(C)C)n1C1CCCCC1
inactive: [2] -0.55% | [6] 14% | [3] 13.1% | [4] 0% | [5] 21.2%

CSc1nc(N)c(I)c(Cl)n1
inactive: [2] 3.65% | [6] 6.9% | [3] 2.4% | [4] -14.6% | [5] -2.6%

Clc1ccc(/C=N\OCc2ccc(Cl)c(Cl)c2)cc1Cl
inactive: [2] -13.1% | [6] 2.1% | [3] -17.9% | [4] -4.85% | [5] -5.25%

COc1ccc(CCl)cc1OCc1ccccc1
inactive: [2] -17.8% | [6] -16.7% | [3] -24.4% | [4] -14.7% | [5] -21.2%

COC1OC2COc3ccccc3OC2C2C1N2C(N)=O (stereo unspecified)
inactive: [2] 0.7% | [6] 4.5% | [3] -6.65% | [4] -2.85% | [5] 3.8%

COc1c2c(c(OC)c3c(=O)cc(C/C(=N/NC(=O)C[n+]4ccccc4)C(=O)Nc4cc(C)ccc4C)oc13)OCO2
inactive: [2] -6.65% | [6] -18.1% | [3] 5.6% | [4] -3.15% | [5] -0.3%

COC(=O)/C([O-])=C(\C(=O)OC)[n+]1cc(Br)cc2ccccc21
inactive: [2] 1.85% | [6] 31.6% | [3] -9.5% | [4] 56.8% | [5] -7.4%
